Data as given in PubChem BioAssay (EPA / NIEHS).
Values joined by “and” are separate entries in the source; they are usually repeats but may differ in a detail not shown here. Equal entries are not always repeated. More than one record can exist for a structure, and the calls need not agree. Active and inactive are the calls of the source. How the source made its calls: active means hit-call score of the fitted dose curve at least 0.9, where 1 is the maximum; inactive means score below 0.9.

How the values were obtained:
[1] = read-out: Plasminogen activator inhibitor-1 (PAI1), SERPINE1 (gene 5054); experiment: BSK_MyoF_PAI1: BioMAP Diversity Plus: MyoF Assay for Plasminogen activator inhibitor-1 (PAI1) Biomarker Activity (AID 2284256); details: primary human lung fibroblasts
In short: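 Activity reflects increased PAI-1, determined by ELISA and compared with DMSO, in human lung fibroblasts treated for 24 h.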

[2] = read-out: Interleukin-8 (IL8), CXCL8 (gene 3576); experiment: BSK_MyoF_IL8: BioMAP Diversity Plus: MyoF Assay for Interleukin-8 (IL8) Biomarker Activity (AID 2284261); details: primary human lung fibroblasts
In short: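 In this multiplexed primary-cell system, fibroblasts from human lung are treated with chemicals, and IL-8 is detected by ELISA at 24 h, with DMSO serving as the negative reference.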

Decorin, DCN (gene 1634) = experiment: BSK_MyoF_Decorin: BioMAP Diversity Plus: MyoF Assay for Decorin Biomarker Activity (AID 2284265); details: primary human lung fibroblasts
In short: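 Lung fibroblast cultures, 24 h chemical exposure. Decorin by ELISA, positive fitting direction, DMSO baseline.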

[3] = BSK_MyoF_SRB: Viability Assessment in the BioMAP Diversity Plus: MyoF Assay (AID 2284267); details: primary human lung fibroblasts;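 further: total protein by SRB absorbance in parallel cultures as cytotoxicity measure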
In short: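 Lung fibroblast cultures, 24 h post-dose; fix 10% TCA, stain 0.1% SRB, read 560 nm. Signal = total protein as cytotoxicity measure; fitted relative to DMSO negative control.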

[4] = read-out: Matrix Metallopeptidase 1 (MMP1), MMP1 (gene 4312); experiment: BSK_MyoF_MMP1: BioMAP Diversity Plus: MyoF Assay for Matrix Metallopeptidase 1 (MMP1) Biomarker Activity (AID 2284268); details: primary human lung fibroblasts
In short: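 MMP1 measured by ELISA 24 h after dosing primary human lung fibroblasts; cytotoxicity checked in parallel cultures by sulforhodamine B total-protein staining read at 560 nm.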

[5] = read-out: TIMP metallopeptidase inhibitor 1 (TIMP1), TIMP1 (gene 7076); experiment: BSK_MyoF_TIMP1: BioMAP Diversity Plus: MyoF Assay for TIMP metallopeptidase inhibitor 1 (TIMP1) Biomarker Activity (AID 2284269); details: primary human lung fibroblasts
In short: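 TIMP-1 levels were determined by ELISA in human lung fibroblasts treated for 24 h. DMSO served as negative control and baseline for upward curve fitting.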

[6] = read-out: Macrophage Inflammatory Protein-1 Alpha (MIP1a), CCL3 (gene 6348); experiment: BSK_IMphg_MIP1a: BioMAP Diversity Plus: IMphg Assay for Macrophage Inflammatory Protein-1 Alpha (MIP1a) Biomarker Activity (AID 2284255); details: primary human endothelial cells with macrophages
In short: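 MIP-1a protein levels were quantified by ELISA after 24 h treatment of human endothelial cell–macrophage co-cultures, compared with DMSO. Parallel cultures were fixed with TCA and stained with 0.1% SRB to gauge overt cytotoxicity.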

CD69, CD69 (gene 969) = experiment: BSK_IMphg_CD69: BioMAP Diversity Plus: IMphg Assay for CD69 Biomarker Activity (AID 2284257); details: primary human endothelial cells with macrophages
In short: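 Readout is ELISA for CD69 in primary human venular endothelial cell/macrophage co-culture, taken at 24 h post-dosing. SRB staining of parallel cultures gauged overt cytotoxicity; signal increase versus DMSO defined activity.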

[7] = read-out: Eotaxin 3, CCL26 (gene 10344); experiment: BSK_BF4T_Eotaxin3: BioMAP Diversity Plus: BF4T Assay for Eotaxin 3 Biomarker Activity (AID 2284258); details: primary human bronchial epithelial cells with fibroblasts
In short: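 ELISA measurement of Eotaxin-3 after 24 h chemical exposure in a bronchial epithelial/dermal fibroblast co-culture, with DMSO as baseline. Parallel SRB staining (0.1% SRB after 10% TCA fixation, 560 nm) flagged overt cytotoxicity.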

[8] = read-out: Monocyte Chemoattractant Protein-1 (MCP1), CCL2 (gene 6347); experiment: BSK_BF4T_MCP1: BioMAP Diversity Plus: BF4T Assay for Monocyte Chemoattractant Protein-1 (MCP1) Biomarker Activity (AID 2284259); details: primary human bronchial epithelial cells with fibroblasts
In short: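 MCP-1 ELISA readout taken 24 h after dosing in the BF4T system (bronchial epithelial cells plus dermal fibroblasts). Parallel SRB total-protein staining flagged cytotoxicity; DMSO served as baseline, positive fitting direction.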

[9] = read-out: Intercellular Adhesion Molecule 1 (ICAM1), ICAM1 (gene 3383); experiment: BSK_BF4T_ICAM1: BioMAP Diversity Plus: BF4T Assay for Intercellular Adhesion Molecule 1 (ICAM1) Biomarker Activity (AID 2284260); details: primary human bronchial epithelial cells with fibroblasts
In short: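 ICAM-1 levels measured by ELISA after 24 h chemical treatment of bronchial epithelial cell/dermal fibroblast co-cultures, read against DMSO baseline. Overt cytotoxicity checked in parallel cultures by sulforhodamine B staining.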

CD90, THY1 (gene 7070) = experiment: BSK_BF4T_CD90: BioMAP Diversity Plus: BF4T Assay for CD90 Biomarker Activity (AID 2284262); details: primary human bronchial epithelial cells with fibroblasts
In short: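 CD90 levels by ELISA after 24 h treatment of human bronchial epithelial cell/dermal fibroblast cultures, analysed versus DMSO. Overt cytotoxicity checked in parallel cultures by sulforhodamine B staining.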

[10] = read-out: Interleukin-8 (IL8), CXCL8 (gene 3576); experiment: BSK_BF4T_IL8: BioMAP Diversity Plus: BF4T Assay for Interleukin-8 (IL8) Biomarker Activity (AID 2284263); details: primary human bronchial epithelial cells with fibroblasts
In short: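 Human bronchial epithelial cells with dermal fibroblasts co-culture; IL-8 measured by ELISA 24 hours after dosing, fitted vs DMSO. Cytotoxicity tracked in parallel cultures by SRB total-protein staining.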

[11] = read-out: Interleukin-1 alpha (IL1a), IL1A (gene 3552); experiment: BSK_BF4T_IL1a: BioMAP Diversity Plus: BF4T Assay for Interleukin-1 alpha (IL1a) Biomarker Activity (AID 2284264); details: primary human bronchial epithelial cells with fibroblasts
In short: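 ELISA read-out of IL-1α from bronchial epithelial cell/dermal fibroblast co-cultures 24 h after compound addition. Increases scored against DMSO negative control. Cytotoxicity monitored by sulforhodamine B staining of parallel cultures.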

KRT18 (gene 3875) = experiment: BSK_BF4T_Keratin818: BioMAP Diversity Plus: BF4T Assay for Keratin 818 Biomarker Activity (AID 2284266); details: primary human bronchial epithelial cells with fibroblasts
In short: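 Keratin 8/18 levels quantified by ELISA after 24 h chemical treatment of bronchial epithelial cell/dermal fibroblast co-cultures, fitted in positive direction relative to DMSO. Parallel SRB staining tracks overt cytotoxicity.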

[12] = read-out: Matrix Metallopeptidase 3 (MMP3), MMP3 (gene 4314); experiment: BSK_BF4T_MMP3: BioMAP Diversity Plus: BF4T Assay for Matrix Metallopeptidase 3 (MMP3) Biomarker Activity (AID 2284271); details: primary human bronchial epithelial cells with fibroblasts
In short: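 MMP-3 level read by ELISA after 24 h chemical exposure of bronchial epithelial cell/dermal fibroblast co-cultures, fitted upward relative to DMSO. Parallel cultures stained with 0.1% SRB after TCA fixation gauge overt cytotoxicity.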

[13] = read-out: Plasminogen Activator Inhibitor-1 (PAI1), SERPINE1 (gene 5054); experiment: BSK_BF4T_PAI1: BioMAP Diversity Plus: BF4T Assay for Plasminogen Activator Inhibitor-1 (PAI1) Biomarker Activity (AID 2284273); details: primary human bronchial epithelial cells with fibroblasts
In short: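 PAI-1 levels quantified by ELISA 24 h post-dosing in bronchial epithelial cell plus dermal fibroblast cultures. Signal gain referenced to DMSO baseline. Sulforhodamine B total-protein staining of parallel wells checked cytotoxicity.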

[14] = BSK_BF4T_SRB: Viability Assessment in the BioMAP Diversity Plus: BF4T Assay (AID 2284274); details: primary human bronchial epithelial cells with fibroblasts
In short: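 Cytotoxicity measured as total protein: cells fixed with 10% TCA, stained with 0.1% SRB, read at 560 nm. Bronchial epithelial/dermal fibroblast co-culture, 24 h after dosing, with positive-direction fitting relative to DMSO.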

[15] = read-out: urokinase Plasminogen Activator (uPA), PLAU (gene 5328); experiment: BSK_BF4T_uPA: BioMAP Diversity Plus: BF4T Assay for urokinase Plasminogen Activator (uPA) Biomarker Activity (AID 2284275); details: primary human bronchial epithelial cells with fibroblasts
In short: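 uPA levels measured by ELISA at 24 hours in BF4T cultures (bronchial epithelial cells plus dermal fibroblasts) and compared with DMSO; cytotoxicity tracked in parallel cultures by sulforhodamine B staining.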

[16] = read-out: Matrix Metallopeptidase 9 (MMP9), MMP9 (gene 4318); experiment: BSK_BF4T_MMP9: BioMAP Diversity Plus: BF4T Assay for Matrix Metallopeptidase 9 (MMP9) Biomarker Activity (AID 2284276); details: primary human bronchial epithelial cells with fibroblasts
In short: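 MMP-9 levels were measured by ELISA after 24 h exposure of bronchial epithelial cell/dermal fibroblast co-cultures, with DMSO as baseline. Parallel cultures were stained with 0.1% SRB after TCA fixation, read at 560 nm, to flag overt cytotoxicity.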

Measured: AC50

Cc1cccc(O)c1C
inactive: [1] | [2] | Decorin, DCN (gene 1634) | [3] | [4] | [5]

S=P(N1CC1)(N1CC1)N1CC1
inactive: [1] | [2] | Decorin, DCN (gene 1634) | [3] | [4] | [5]

OCc1c[nH]c2ccccc12
inactive: [1] | [2] | Decorin, DCN (gene 1634) | [3] | [5]
active: [4] 16.8 µM

NCC(F)(F)C(F)(F)C(F)(F)C(F)(F)F
inactive: [6] | [1] | CD69, CD69 (gene 969) | [7] | [8] | [9] | [2] | CD90, THY1 (gene 7070) | [10] | [11] | Decorin, DCN (gene 1634) | KRT18 (gene 3875) | [3] | [4] | [5] | [12] | [13] | [14] | [15] | [16]
active: [5] 307 nM

OC(O)(C(F)C(O)(O)C(F)(F)F)C(F)(F)F
active: [6] 5.44 µM and 7.95 µM | [5] 991 nM
inactive: [1] | CD69, CD69 (gene 969) | [7] | [8] | [9] | [2] | CD90, THY1 (gene 7070) | [10] | [11] | Decorin, DCN (gene 1634) | KRT18 (gene 3875) | [3] | [4] | [5] | [12] | [13] | [14] | [15] | [16]

C[Si](C)(C)C(F)(F)C(F)(F)C(F)(F)F
inactive: all assays above

OCCC(F)(F)C(F)(F)C(F)(F)C(F)(F)F
inactive: all assays above

O=S(=O)(O)CCC(F)(F)C(F)(F)C(F)(F)C(F)(F)C(F)(F)C(F)(F)F
inactive: all assays above

FC(F)=C(F)C(F)(F)C(F)(F)C(F)(F)C(F)(F)C(F)(F)C(F)(F)F
inactive: all assays above

FC(F)(F)COC(OCC(F)(F)F)OCC(F)(F)F
inactive: all assays above

FC(F)C(F)(F)COCC1CO1 (stereo not given)
inactive: all assays above

O=C(Cl)C(F)(F)C(F)(F)C(F)(F)C(=O)Cl
inactive: all assays above

FC(F)(F)C(F)(F)C(F)(F)C(F)(F)C(F)(F)C(F)(F)I
active: [1] 38.6 µM and 22.2 µM | [3] 25.6 µM and 26.5 µM | [4] 14 µM and 21.6 µM
inactive: all other assays above
